For 28 compounds, growth results are on record in PubChem BioAssay (NCI).

What all share (assay): NCI-60 one-dose screen, 48 h (100 = growth as untreated, 0 = no growth, -100 = all killed)
Holding throughout (settings): 10 µM unless noted

For test [1], the system named is HCT-15 colon.
In test [2] the test system is HT29 colon.
In test [3] the test system is SNB-75 CNS.
The subject of test [4] is SNB-19 CNS.
The test system of test [5] is U251 CNS.
The subject of test [6] is PC-3 prostate.
Test [7] deals with SK-MEL-5 melanoma.
In test [8] the test system is UACC-62 melanoma.
Test [9] concerns LOX IMVI melanoma.
For test [10], the system named is SK-MEL-28 melanoma.

About 83,000 compounds went through this panel and 20% of them were active in at least one assay; those are over-represented in the sample as a whole.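 Negative percent growth values reflect cell death: -40 means 40% of the cells present at the start died, and -100 means all died.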 A number with no mark means an inactive call. The source made the active and inactive calls. How the source made its calls: active means growth percent below 10; inactive means the rest.

`COc1ccc(-c2nc(SCCC(C)C)nc(N/N=C\c3ccccc3O)c2C#N)cc1`: the growth was 86.6% in test [1]; 103% in test [2]; 74.8% in test [3]; 72.4% in [4]; 60.5% in test [5]; 92.3% in test [6]. Further, the growth in test [7] was 94.2%; in [8] it was 90%; in [9] it was 84.6%; in test [10], 99.1%.
As for `COc1ccc(-c2csc(C3=C(O)CN(C(C)C)C3=N)n2)cc1OC`, the growth in test [1] was 103%; in [2], 102%; in [3], 112%; in test [4], 104%; in test [5], 98.3%; in [6], 35.3%. The growth in [7] is 82.5%; in test [8] it was 97.3%; in test [9], 94.1%.
For the compound `CC/C=C\CCC/C=C1/C(=O)C=C[C@@H]1C/C=C\CCCC(=O)O`, the growth in test [1] is 53.7%; in [2] it was 31.9%; in test [3], 86.5%; in test [4], 69.2%; in [5], 39.8%; in test [6] it was 57.6%. For the same compound, the growth in [7] is 16.9%; in test [8] it was 15.6%; in test [9] it was 0.644% (active).
Consider `N#Cc1c2c(nn(-c3ccccc3)c1=O)C(O)=C([N+](=O)[O-])C(c1ccccc1)C2` (stereo not drawn), for which the growth in test [1] is 54.7%; in [2], 94.1%; in test [3], 90.6%; in test [4] it was 84.2%; in [5], 57.7%; in test [6], 80.5%. Also, the growth in test [7] is 92.9%; in test [8], 84.6%; in [9], 17.9%.
On to `O=C(NCCCNc1cc(-c2cn(-c3ccccc3)nc2-c2cccc(O)c2)ccn1)c1ccc(F)cc1`, for which the growth in [1] is -4.32% (active); in [2], 0.339% (active); in [3], 10.9%; in test [4], 54.2%; in test [5], 15.6%; in test [6], 12.6%. Also, the figures for the growth in [7], in test [8] and in test [9] were -24.8% (active), -1.62% (active) and 21.5%, respectively.
For the compound `COc1cc(/C=C2\C(=O)ON=C2C)cc(OC)c1OC`, the growth was 102% in [1]; 103% in [2]; 80.4% in test [3]; 95.6% in test [4]; 100% in test [5]; 97.3% in [6]. The growth is 101% in [7], 97% in test [8] and 96.2% in [9].
Consider `Cc1c(C(=O)NC(Cc2ccccc2)C(O)C(=O)NCc2ccc(F)cc2)[nH]c2ccccc2c1=O` (stereo not drawn), for which the growth in test [1] is 103%; in test [2], 102%; in test [3], 99.1%; in test [4], 100%; in [5] it was 90.2%; in [6], 103%. Besides, the results for the growth in [7], in [8] and in [9] were 103%, 111% and 101%, respectively.
As for `CNC(=O)NCC1OC(n2cnc3c(NC(=O)Nc4ccccc4)ncnc32)C(O[Si](C)(C)C(C)(C)C)C1CC(=O)N(C)OC` (stereo not drawn), the growth in [1] was 11.9%; in test [2], -25.5% (active); in test [3], -7.28% (active); in [4], 37.2%; in test [5] it was -15.2% (active); in test [6], -20.8% (active). Moreover, the growth in [7] is 25.9%; in test [8] it was 34.4%; in test [9] it was 18.6%.
Consider `COC(=O)[C@]12CC[C@@H](C)[C@H](C)[C@@H]1C1=CC[C@@H]3[C@@]4(C)C(C=O)=C[C@@](C)(COC(=O)c5ccco5)[C@@H]4C(=O)C[C@@]3(C)[C@]1(C)CC2`, for which the growth is 25.2% in test [1]; 29.9% in test [2]; 34.8% in [3]; 39.7% in [4]; 33.9% in [5]; 11.1% in test [6]. Also, the growth in [7] is -84.8% (active); in test [8], -23.8% (active); in [9], 26.6%.
With `COc1cc(-c2nc(N3CCN(C)CC3)c3ccccc3n2)cc(OC)c1OC`, the growth in [1] was 56.9%; in [2] it was 49.5%; in test [3], 15.7%; in [4] it was 85.2%; in [5], 60.2%; in test [6], 52.8%. The growth was 47% in test [7], 18.2% in [8] and 44.3% in [9].
For the compound `COc1ccc2c(c1)C(=O)/C(=C/c1ccc(OCC(=O)Nc3nccs3)cc1)O2`, the growth in test [1] was 76.2%; in test [2] it was 3.69% (active); in test [3] it was -90.7% (active); in [4], 78.6%; in [5] it was 4.62% (active); in [6], -62% (active). In addition, the growth was 100% in [7], 74.2% in test [8] and -58.2% (active) in [9].
`COc1cccc(-c2nc3sccn3c2/C=C/C(=O)c2ccc(C(F)(F)F)cc2)c1`: the growth in test [1] was 69.1%; in test [2] it was 75.3%; in test [3] it was 81.7%; in test [4] it was 79.7%; in test [5] it was 83.2%; in test [6], 63.2%. Moreover, the growth in test [7] is 71.5%; in test [8], 66.1%; in test [9] it was 88.3%.
As for `CCCCNC(=O)Oc1ccc2c(=O)c3sc4c(=O)c5ccccc5c(=O)c4c3c(=O)c2c1`, the growth in test [1] was -84% (active); in test [2], -41.6% (active); in test [3], -98.3% (active); in test [4], -93.6% (active); in test [5], -73% (active); in test [6] it was -15.5% (active). In addition, the growth was -96.9% (active) in test [7], -75% (active) in [8] and -72.9% (active) in test [9].
`C=C1C(=O)O[C@H]2[C@H]1CC/C(CNC(=O)/C=C/c1ccc(Cl)cc1Cl)=C\CC[C@@]1(C)O[C@@H]21`: the growth is -64% (active) in [1]; -58.4% (active) in test [2]; 21.3% in test [3]; 37.4% in test [4]; 8.28% (active) in [5]; -26.4% (active) in test [6]. Also, the growth in test [7] is 3.01% (active); in [8] it was -65.2% (active).
As to `NC(=S)Nc1cccc(O)c1`, the growth in test [1] is 88.3%; in test [2] it was 103%; in [3], 83.8%; in [4], 99.3%; in test [5], 95.5%; in test [6], 105%. Further, the growth is 106% in test [7], 90.5% in test [8] and 87.8% in test [9].
On to `O=C(NC(CSSCC(NC(=O)c1ccccc1)C(=O)O)C(=O)O)c1ccccc1` (stereo not drawn), for which the growth in test [1] is 99.8%; in [2], 103%; in test [3] it was 102%; in test [4], 107%; in test [5], 104%; in [6], 95.8%. For the same compound, the growth is 108% in [7], 99.6% in test [8] and 95.7% in [9].
Regarding `CC(CCc1ccc(Cl)c(Cl)c1)NCc1ccc(C(C)(C)C)cc1` (stereo not drawn), the growth in [1] was 77.3%; in [2], 39.6%; in test [3] it was 70.6%; in test [4] it was 92.5%; in [5] it was 70.6%; in test [6], 77.5%. In addition, the growth in test [7] is 92.8%; in [8], 89.9%; in test [9] it was 79.8%.
In the case of `Clc1cc(Cl)cc(Nc2ccc3cc(OCCCN4CCOCC4)ccc3n2)c1`, the growth in [1] is 7.18% (active); in test [2], -39.5% (active); in test [3], 11%; in test [4] it was 38.5%; in test [5], 2.35% (active); in test [6], 21.8%. Also, the growth was 71% in test [7], 12.9% in test [8] and -77.6% (active) in test [9].
For `C[n+]1cc2c3c(ccc2c2ccc4cc5c(cc4c21)OCO5)OCO3`, the growth was -81.2% (active) in [1]; -84.9% (active) in test [2]; -78.8% (active) in test [3]; -87.1% (active) in test [4]; -82.2% (active) in test [5]; -72.8% (active) in [6]. Moreover, the growth is -99.4% (active) in [7], -66.7% (active) in test [8] and -73.9% (active) in test [9].
Consider `O=C(NCCCNc1cc(-c2cn(-c3ccccc3)nc2-c2cccc(O)c2)ccn1)c1ccccc1`, for which the growth in test [1] is 1.17% (active); in test [2], -2.39% (active); in [3] it was 23.1%; in test [4], 65.7%; in test [5] it was 27.9%; in test [6] it was 27.2%. Moreover, the growth in [7] was -37.8% (active); in test [8] it was 23.6%; in [9], 17.3%.
`COc1ccc(C2=NN(C(=O)c3cc(OC)c(OC)c(OC)c3)C(c3ccc(Cl)cc3)C2)cc1OC` (stereo not drawn): the growth in [1] was 9.3% (active); in [2], 15.2%; in [3] it was 21.9%; in test [4] it was 29.1%; in [5], 24%; in test [6], 26.5%. Also, the growth is 9.51% (active) in [7], 31.1% in test [8] and 31.3% in [9].
With `CC(=O)OC1CCC2(C)C(=CC3C4CCC(=O)C4(C)CCC32)C1` (stereo not drawn), the growth was 98.2% in [1]; 99.7% in test [2]; 83.8% in test [3]; 98.6% in test [4]; 98.5% in test [5]; 101% in test [6]. Further, the growth is 105% in test [7], 101% in [8], 100% in [9] and 102% in test [10].
For the compound `COc1ccc(-c2csc(C3=C(O)CN(CCCN4CCCC4=O)C3=N)n2)cc1OC`, the growth in [1] is 94%; in test [2], 114%; in test [3], 106%; in test [4] it was 93.8%; in [5], 99%; in test [6] it was 83.5%. Besides, the growth in test [7] is 89.2%; in [8] it was 103%; in test [9], 93.5%.
For `c1csc(-c2c3ccc(=[N+]4CCCCC4)cc-3oc3cc(N4CCCCC4)ccc23)c1`, the growth is -70% (active) in test [1]; -74.2% (active) in test [2]; -47.4% (active) in test [3]; -87.6% (active) in test [4]; -71.7% (active) in test [5]; -65.7% (active) in [6]. In addition, the growth was -90.5% (active) in test [7], -76.1% (active) in [8] and -76.2% (active) in test [9].
For the compound `Cc1ccc2c(c1)Sc1c(ccc3ccccc13)N2`, the growth in [1] is 32.3%; in test [2] it was 73.3%; in [3], 51.8%; in test [4], 94.5%; in test [5], 45.3%; in test [6] it was 61%. In addition, the growth in [7] was 46%; in [8], 58.9%; in [9], 45.6%.
On to `NC(=O)c1ccc[n+](Cc2ccc(Cl)cc2Cl)c1`, for which the growth is 105% in test [1]; 91.3% in test [2]; 102% in test [3]; 101% in [4]; 89.6% in test [5]; 88.9% in [6]. Also, the growth in [7] was 97.6%; in test [8] it was 93.2%; in test [9], 95.8%.
Turning to `CCOC(=O)c1csc(NC(=O)COc2cccc(/C=C3\Oc4cc(OC)ccc4C3=O)c2)n1`, the growth in test [1] is 79.2%; in [2], 101%; in test [3], 78.4%; in [4] it was 83.4%; in test [5], 79.2%; in [6], 78.3%. The growth is 98.5% in test [7], 79% in [8], 66.7% in [9] and 119% in test [10].
For `CCN(CC)c1ccc2nc3c4ccccc4c(=NC(=O)c4ccccc4-c4c5ccc(N(CC)CC)cc5[o+]c5cc(N(CC)CC)ccc45)cc-3oc2c1`, the growth is 6.13% (active) in test [1]; 1.92% (active) in [2]; 67.7% in test [3]; -22.3% (active) in [4]; 20.5% in test [5]; 12.1% in test [6]. Also, the growth in [7] was -69.8% (active); in test [8], 67.5%.
